Consider 110 compounds from ChEMBL document CHEMBL4513216, “Probing the Open Global Health Chemical Diversity Library for Multistage-Active Starting Points for Next-Generation Antimalarials” (ACS Infect Dis, 2020).

Screen size: about 69,000 compounds; about 8,600 (12%) showed an effect of 50% or more. Only a selection was taken, and strong results are over-represented in it overall.

This assay relates to Plasmodium berghei. Kind of assay: Screen against P. berghei liver stage (PbLuc), transformed with Luciferase, at 10uM. It counts as functional, HepG2. The following applies: tested at 10 uM.
With `CCc1ccc(C(=O)NCC2CCCN2CC)o1` (stereo not given), the INHIBITION came to 31.2%. Under `CSc1ccc2cc(CN(C)CCc3cn[nH]c3)c(=O)[nH]c2c1` stands 20.8%; under `CCS(=O)(=O)N1CCC[C@]2(C(=O)N(C)C)CN(c3ccccn3)C[C@@H]2C1`, 4.92%; under `O=C(NCc1ccc(Cl)s1)c1cc(CN2CCCC(O)C2)on1` (stereo not given), 49.9%.

Regarding `Cc1cnn(CC2CCCN2CC(=O)Nc2cc(C(C)C)no2)c1` (stereo not given), the INHIBITION came out at -35.7%. As for `Cc1nc(CNC(=O)NCC(O)c2ccccc2)cs1` (stereo not given), the INHIBITION is reported as 11.2%. For the compound `Cc1csc(C2CCCCN2C(=O)c2cc(C)n(C)n2)n1` (stereo not given), the INHIBITION was 17.5%. Turning to `Cc1ccc(NC2COC3(CCN(Cc4ccn(C)n4)CC3)C2)nn1` (stereo not given), the INHIBITION is reported as -4.99%. Under `CC(C)NC(=O)N1CCCC(Cn2cc(-c3ccc(F)cc3)nn2)C1` (stereo not given) stands 38.5%; under `CCc1noc(C)c1C(=O)N1CCC(c2[nH]ncc2S(C)(=O)=O)C1` (stereo not given), 35.2%.

Regarding `Cc1ccc(CN2CCOC3(CCN(CC4CCOC4)CC3)C2)cc1` (stereo not given), the INHIBITION is 36.7%. With `CCCC(=O)N1CCC2(CC1)CN(Cc1cccc(C)n1)C(=O)CO2`, the INHIBITION was determined as 25.3%. In the case of `CC(C)c1nccn1C1CCCN(C(=O)c2nccnc2N)C1` (stereo not given) it was 41.5%.

As for `O=C(NCCn1ccnc1)N1CCCN(Cc2cccs2)CC1`, the INHIBITION turned out to be -39.7%. `Cc1nn(C)c(NC(=O)C2SCCc3ccccc32)c1C` (stereo not given): the INHIBITION is recorded as 74%. As for `Cc1nc(CN2C(=O)CCC23CCN(Cc2ccoc2)CC3)cs1`, the INHIBITION amounted to -30%. Turning to `CCN1CC2(CCN(C(=O)C(C)Oc3ccc(F)cc3F)CC2)OC1=O` (stereo not given), the INHIBITION was 52.5%. Under `COc1ccc(S(=O)(=O)NC(=O)COC2CCCC2)cc1` stands -0.96%; under `CCn1cc(CN2CCN(Cc3cccc(OC)c3)C(=O)C2)cc1C#N`, 56.3%; under `Cc1ccccc1[C@@H]1CN(Cc2c(C)noc2C)C[C@H]1C(=O)O`, 2.25%. In the case of `CCN1CCCC1CNCc1cc2ccccc2[nH]c1=O` (stereo not given) it was -61.5%; in that of `CCC(=O)N1CCC(Cc2ccccc2-c2ccccc2F)(C(N)=O)C1` (stereo not given), 29.2%; in that of `CN1CCc2cc(C(=O)N(C)C)c(NCC3CC3)nc2CC1`, 2.59%. In the case of `N#CC1(NC(=O)COc2cc(Cl)cc(Cl)c2)CCSC1` (stereo not given) it was 38.5%; in that of `CN(C)C(=O)[C@H]1C[C@H]2[C@H](CCN2Cc2ccc3c(c2)OCO3)O1`, 18.5%. As to `O=C1C[C@H]2[C@@H](CCN2C(=O)Cc2ccsc2)N1Cc1cccnc1`, the INHIBITION is recorded as 62.9%. Under `O=C(c1ccc2c(c1)CCC2)N1CC[C@H](O)[C@]2(CCCO2)C1` stands 32.3%. As for `CN1CCCCC[C@@H]2[C@@H]1[C@H](c1ccccc1)CN2C(=O)c1ccccn1`, the INHIBITION is -37%.

Regarding `CNS(=O)(=O)c1ccc(CN2CCN(Cc3ncccc3C)CC2)cc1`, the INHIBITION is reported as 49.1%. Consider `CN(C)Cc1cnc(C2CCN(C(=O)c3cc(F)cc(F)c3)C2)[nH]1` (stereo not given), for which the INHIBITION was determined as 2.05%. In the case of `Cc1ccoc1C(=O)NC1CCN(Cc2cccc3c2OCCO3)CC1` it was 52.1%; in that of `Cc1cnc(N2C[C@H]3CCN(CC4CC4)C[C@H]3C2)nc1`, -21.7%.

Turning to `Cc1ccccc1CN(Cc1ccc(S(C)(=O)=O)cc1)CC(C)C`, the INHIBITION was determined as 78.9%. As for `CCN(C)c1ccc(CNC(=O)c2cc(C(N)=O)cs2)cc1F`, the INHIBITION was determined as -59.2%. In the case of `Cc1cnc(C(=O)N2CCCN(Cc3cnn(C(C)C)c3)CC2)cn1` it was 9.06%.

Consider `C1CC(N2C[C@@H]3COC[C@]3(COCC3CCOCC3)C2)C1`, for which the INHIBITION is recorded as 55.7%. For `Cc1ccc(C(=O)NC2CCCN(C)C2)c(=O)[nH]1` (stereo not given), the INHIBITION is reported as 8.51%. Under `CC(C)(C)n1ncc2c(=O)n(CC(=O)NCc3ccccc3Cl)cnc21` stands 71.4%; under `CN(CC(=O)N1CCN(c2ccccn2)CC1)c1ccc(Cl)cn1`, -36.6%; under `CC(C)CCN1CC2(CCCN(C(=O)CNC(=O)N(C)C)C2)CCC1=O` (stereo not given), 19.4%. Regarding `COc1ncc(CN(CCCN2CCOCC2)Cc2ccc(C)o2)cn1`, the INHIBITION is recorded as 30.4%.

For the compound `Cc1ccc(CS(=O)(=O)N2Cc3c(CN(C)C)nn(C)c3C2)cc1`, the INHIBITION is given as 8.6%. Take `CN1CCOC(CNCC(=O)NCCCc2ccccc2)C1` (stereo not given): the INHIBITION is listed as -17.8%. Turning to `Cc1nnn2c1COC(CNCc1nccs1)C2` (stereo not given), the INHIBITION is given as -3.24%. Under `O=C(NCC1CC2(CO1)CN(c1nncs1)C2)C1CCC1` (stereo not given) stands 1.36%; under `CCc1cc(O)nc(C2CCCN2C(=O)c2cc(C)no2)n1` (stereo not given), 26.9%; under `O=C(c1ccncc1)N1CC2(CCNCC2)c2cc(Cl)ccc21`, 5.04%. `CN1CC(C(=O)NCc2cccnc2-n2cccn2)CC1=O` (stereo not given): the INHIBITION is recorded as -37.7%. Under `Cc1ccc(OCCN(C)C(=O)CCCN2CCCC2=O)c(C)c1` stands -12.6%; under `CC(Cc1c(F)cccc1F)NC(=O)NCc1ncnn1C` (stereo not given), 51.4%.

As to `CN(Cc1cnn(C)c1)C(=O)CCS(=O)(=O)c1ccc2c(c1)OCCO2`, the INHIBITION is given as 38%. Under `CCN(Cc1cnn(C)c1)C[C@H]1CC[C@@H](Cc2ccc(C#N)cc2)O1` stands 6.33%; under `CC(C)c1nn(C)c(N(C)C)c1CNCc1ccnc(N(C)C)c1`, -10.8%.

On to `COCCC1(CO)CCCN(C(=O)c2cc(=O)[nH]c(=O)[nH]2)C1` (stereo not given), for which the INHIBITION amounted to 0.33%. Under `Cc1ccoc1C(=O)N1C[C@@H](OCC2CC2)[C@H]2OCCC[C@H]21` stands 55.2%; under `Cc1n[nH]c2c1C(c1ccncc1)SCC(=O)N2` (stereo not given), 23.5%. Regarding `CS(=O)(=O)NCC1CCCN(C(=O)Nc2cccnc2N2CCCC2)C1` (stereo not given), the INHIBITION is -8.69%.

With `CCC(=O)N1CCN(C(=O)c2cn3ccsc3n2)[C@H]2CS(=O)(=O)C[C@H]21`, the INHIBITION is 14.9%.

Take `CNc1cc(N2CCCC2CNCc2cnc(C)s2)ncn1` (stereo not given): the INHIBITION is 7.61%. With `O=C(CCc1nc2cccnc2[nH]1)Nc1ccc2c(c1)OCC(=O)N2`, the INHIBITION was 17.1%. In the case of `COC[C@]1(O)CCN(c2cc(N3CCOCC3)ncn2)CC1(C)C` it was 32.3%; in that of `CCCc1nc(N2CCCC3(CCNC3)C2)c2cnn(C)c2n1` (stereo not given), 47.1%. Under `CN1CCN(C(=O)c2cc[nH]c(=O)c2)Cc2ccccc21` stands 20%; under `Cc1c(C(C)NC2CSCCSC2)cnn1-c1ccc(F)cc1F` (stereo not given), 43.7%. Under `CC(=O)N1CCC(Cc2cccc(-c3c(C)noc3C)n2)C1` (stereo not given) stands 8.53%; under `COc1cccc(-c2cccc(N3CCC(N[C@@H]4CCOC4)CC3)c2)c1`, 53.7%. On to `CN(Cc1ccco1)Cc1ccccc1CNC(=O)c1cnccn1`, for which the INHIBITION was found to be 63.3%. Under `COCC1CN(Cc2ccsc2)Cc2cnn(C)c21` (stereo not given) stands -0.371%; under `CN1CC(=O)N(c2ccsc2)CC12CCN(S(=O)(=O)c1ccccc1)C2` (stereo not given), -41.4%; under `COCC(=O)N1C[C@H]2CNC[C@@]2(C(=O)NCc2cccc3[nH]ccc23)C1`, 13.1%. Under `O=C1CSC(c2ccncc2)c2c(n(C3CCOCC3)[nH]c2=O)N1` (stereo not given) stands 52.1%; under `COc1cccc2c(=O)n(Cc3cc(C4CC4)[nH]n3)cnc12`, -6.94%; under `CC(=O)NCCNC(=O)Nc1cc(C(C)(C)C)sc1C#N`, 42.7%. Under `CC(c1ccon1)N(C)S(=O)(=O)NCc1ccccc1` (stereo not given) stands 50.9%.

`CC(CCNC(=O)NCCNc1cnccn1)c1ccccc1` (stereo not given): the INHIBITION was -10.4%.

Turning to `COC[C@@]12CCO[C@@H]1CCN(C(=O)c1ccc(F)c(F)c1)C2`, the INHIBITION is given as -30.6%. Under `Cc1cc2nc(C(C)C)cc(N(C)CC3CCCN(CCO)C3)n2n1` (stereo not given) stands 58.5%; under `c1cnc(N2CCOCC3(CCCN(c4nncs4)C3)C2)cn1` (stereo not given), 72%; under `Cc1cn2c(n1)C(CNCC1=Cc3ccccc3OC1)CCC2` (stereo not given), 88.5%. With `O=C(CO)N1CCCC2(CCC(=O)N(CC3CC3)C2)C1` (stereo not given), the INHIBITION is on record as 33%.

Take `OC(CN1CCOCC1)CN1CCc2c(ncn2C2CC2)C1` (stereo not given): the INHIBITION is 13.5%. In the case of `Cc1noc(C2CCC3(CCN(C(=O)c4cnn(C)c4)CC3)O2)n1` (stereo not given) it was 44.1%; in that of `CC(=O)N1CCO[C@@H]2CN(C(=O)c3ccc4ncccc4c3)CC[C@@H]2C1`, 49.1%.

Consider `N#CCCCOc1cccc(CN2CCCC2c2ccc[nH]2)c1` (stereo not given), for which the INHIBITION is reported as 43.1%. Under `CN1C(=O)C2(CCCN(C(=O)c3cccnc3O)C2)c2ccccc21` (stereo not given) stands 7.25%. In the case of `CCOc1ccc(Cl)c(C(=O)NCc2ccc(C(=O)NC)cc2)n1` it was 14.7%. Regarding `Cc1csc(CN2C[C@@H]3CN(C)CCO[C@@H]3C2)n1`, the INHIBITION is recorded as 57.5%.

For `Cc1n[nH]c(C)c1C1COCCN1C(=O)Cc1cccc(F)c1` (stereo not given), the INHIBITION was 16.8%. Under `O=C(NCCn1nc(-n2cncn2)ccc1=O)c1ccc(F)cc1F` stands 7.77%; under `CC1Cc2ccccc2N1C(=O)Cn1nc(-c2cccs2)ccc1=O` (stereo not given), 44.3%. In the case of `Cc1ccc(Cc2cnc(NC(=O)C3CNC(=O)N3)s2)cc1F` (stereo not given) it was 55.5%. In the case of `CC(C)N(CCNc1nc(C2CCCC2)nc2c1cnn2C)C(C)C` it was 81.1%. On to `COCC(O)CN(C)c1cc(C(F)(F)F)nc(-c2cccnc2)n1` (stereo not given), for which the INHIBITION was found to be 85.1%. In the case of `COCCNC(=O)C1CC(=O)N(c2n[nH]c3cccc(F)c23)C1` (stereo not given) it was -23.7%; in that of `Cc1nc(CN2C[C@@H]3CN(C(=O)c4cnccn4)C[C@@H]3C2)cs1`, -13.2%; in that of `Cc1noc(CN(C)CC(c2cccs2)N2CCOCC2)n1` (stereo not given), 35.9%. Under `CN1CCC(N(C)CCC(=O)N2CCC(OCc3ccccc3)CC2)C1` (stereo not given) stands 23.8%. Under `Cc1nc(C)c(CC(=O)Nc2nnc(C3CC3)s2)c(=O)[nH]1` stands -0.18%. In the case of `COCCOc1ccc(F)cc1NCc1nc2ccccc2n1C`, the INHIBITION came out at -3.12%.

As to `CCOc1cc(Cl)c(CN2CCC3(CCCNC3=O)C2)cc1OC` (stereo not given), the INHIBITION is given as 9.41%. For the compound `N#Cc1cccc(N2CCC(CO)(CCc3ccccc3)CC2)n1`, the INHIBITION is 51.7%. In the case of `Cn1cc(-c2ncnc3c2CCN(CC2CCOC2)CC3)cn1` (stereo not given) it was 25.8%; in that of `CCN(CCO)Cc1cn(-c2cccc(F)c2)nc1-c1ccc(C)o1`, 25.7%; in that of `O=C(Cc1ccc(F)cc1)N1CCCC(c2n[nH]c3nccnc23)C1` (stereo not given), 23.2%. Under `c1nc(N2CCOC(Cn3cncn3)C2)c2cc[nH]c2n1` (stereo not given) stands 33.8%; under `N#Cc1c(N)nc2c(c1-c1c[nH]nc1C1CCCCC1)CC(N)CC2` (stereo not given), -2.43%; under `C[C@@H]1CN(C(=O)CCCN2CCCC2)CC[C@@]1(O)C1CCOCC1`, 10.6%.

As for `COCC(=O)N1CCC2(CC1)CC(CC(=O)NC1CC1)c1ccccc12` (stereo not given), the INHIBITION was 25.6%. In the case of `CC1(C)CN=C(N2CCN(CC3CCOC3)CC2)S1` (stereo not given) it was 32%; in that of `O=C(c1ccc(=O)[nH]c1)N1CCC(Oc2cccc(C(F)(F)F)c2)CC1`, 50.1%.
